Screens from PubChem.
Sampled rows, rich in hits. Any-hit rate of the full collection: about 3.6%.
FAS TE block: FAS thioesterase domain inhibitors, primary screen, biochemical, fluorescence intensity, uHTS | Fatty acid synthase (Homo sapiens), P49327 | recombinant FAS-TE, OMFH fluorogenic substrate, fluorescence endpoint | inhibition, % at 15 µM | actives 0.67% (n = 360,000);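 active = compounds whose normalised, plate-corrected inhibition of enzyme fluorescence in the single-dose primary screen is 50% or more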
CendR NRP1 mod: modulators of CendR peptide binding to NRP-1, primary screen, biochemical, fluorescence polarization, uHTS; Neuropilin-1 (Homo sapiens), O14786; inhibition, % at 25 µM; FAM-RPARPAR peptide binding to NRP-1; actives 0.85% (n = 360,000); AID 602438, 2012;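 active = inhibition or corrected inhibition above about 18%, plus a signal ratio from 0.5 to 1.5, limit read from the data, passing the limit was not always enough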
CRFR2-BP antag: antagonists of CRF-BP/CRF-R2 complex, primary screen, cell-based, HEK293, calcium dye fluorescence, uHTS; inhibition, % at 11.8 µM; actives 0.59% (n = 350,000); AID 588475, 2011; CRF-induced calcium fluorescence;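 active = inhibition of the ligand-induced calcium signal above about 50% at the single tested concentration, limit read from the data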
NadD inh: inhibitors of S. aureus NadD, primary screen, biochemical, colorimetric, uHTS. Nicotinate-nucleotide adenylyltransferase NadD (Staphylococcus aureus N315). purified NadD enzyme, colorimetric absorbance read-out. inhibition, % at 20 µM. actives 0.78% (n = 360,000). AID 602399, 2012; in the data active = inhibition above about 26%
Myeloid diff 2: induction of myeloid progenitor differentiation, primary screen, cell-based, flow cytometry, MLPCN library | calls only at 10 µM | ER-HoxA9 myeloid progenitors, lysozyme-GFP differentiation | actives 1% (n = 360,000);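 active = normalized GFP-positive differentiation at or above the plate's own cutoff, the solvent-only control mean plus 3 SD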;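 also: cells exposed to compound for four days before flow analysis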
Hits are given with their value; . = inactive; ? = inconclusive; / = no result shown; + = active, no number.

SMILES	FAS TE block	CendR NRP1 mod	CRFR2-BP antag	NadD inh	Myeloid diff 2
Cc1ccc[n+](C(C)C(=O)c2ccc(Cl)cc2)c1 (stereo not drawn)	.	.	.	.	+
Cc1cc(Nc2cccc(F)c2)nc(NCc2ccccc2)n1	.	.	.	.	+
Cc1cc(C(=O)N/N=C/C(Cl)=C/c2ccccc2)c(C)o1	.	.	.	.	.
Cc1onc(-c2ccccc2)c1C(=O)OCC(=O)N1CCN(c2ccccc2)CC1	.	.	.	.	.
O=C(CSc1ccccc1)NN1C(=O)c2ccccc2C1=O	.	.	122	.	.
Cc1cccc(NC(=S)N(CCCN2CCOCC2)Cc2ccccn2)c1	.	.	.	.	.
Cc1cccc(-c2noc(C(C)NC(=O)c3ccco3)n2)c1 (stereo not drawn)	.	.	108	.	.
CN(/N=C/c1ccc(Cl)cc1)c1ncc(Cl)cc1C(F)(F)F	.	.	.	.	.
Cc1cc(C)nc(SCC(=O)OCC(=O)Nc2nc3ccccc3s2)n1	.	.	.	.	.
CSc1ccc(CCNC(=O)c2ccc(CS(=O)Cc3ccc(Cl)cc3)o2)cc1 (stereo not drawn)	.	.	80	.	.
COc1cccc(NC(=O)CN(C)C(=O)C(CCSC)NC(=O)c2ccco2)c1 (stereo not drawn)	.	17.5	.	.	.
CCN(CC(=O)Nc1c(F)cccc1F)C(=O)c1ccc(S(=O)(=O)N2CCC(C)CC2)cc1	.	.	122	.	.
NC(=S)n1[nH]c(-c2ccc([N+](=O)[O-])cc2)c(N=Nc2cccc([N+](=O)[O-])c2)c1=O	.	.	.	77	.
Cc1[nH]n(-c2ccccc2)c(=O)c1N=Nc1cccc([N+](=O)[O-])c1	.	.	.	.	.
O=C(O)c1cnn2c(C(F)(F)F)cc(-c3ccco3)nc12	.	.	.	.	.
Cc1ccc2nc(SCC(=O)N3CCOCC3)[nH]c2c1	.	.	78.1	.	.
Cc1cc(C)cc(NC(=S)N2CCN(Cc3ccccc3)CC2)c1	.	.	.	.	.
Cc1ccc(-c2csc(Nc3ccc(C(=O)O)cc3)[n+]2Cc2ccccc2)cc1	.	.	69	44	/
N#CCCN/N=C(/Cc1nc2ccccc2[nH]1)c1cccc(Cl)c1	.	.	.	.	+
O=C(CC(CC(=O)c1ccccc1)c1ccncc1)c1ccccc1	.	.	86	.	.
COc1ccc(-c2cc(=O)oc3c(C)c(OC(C)C(C)=O)ccc23)cc1 (stereo not drawn)	.	.	.	.	+
Cc1ccc(-c2c(C)sc(NC(=O)C3C4CCC(O4)C3C(=O)O)c2C(=O)OC(C)C)cc1 (stereo not drawn)	.	.	.	.	.
O=C(OCc1ccccc1)N1CCC2CC1c1ccc(/C=C/CCCCl)cc12 (stereo not drawn)	.	.	/	.	.
CC(=O)Oc1cccc(C(=O)Nc2ccccc2C(=O)N2CCCC2)c1	.	20	.	.	.
Cc1ccc(CN2CCN(Cc3c(C)nn(C(C)C)c3C)CC2CCO)o1 (stereo not drawn)	.	18	.	.	.
SMILES	FAS TE block	CendR NRP1 mod	CRFR2-BP antag	NadD inh	Myeloid diff 2
NC(=S)n1[nH]c(-c2ccc([N+](=O)[O-])cc2)c(N=Nc2ccccc2[N+](=O)[O-])c1=O	.	.	.	64	.
C#CCn1c(=NC(=O)c2ccc(S(=O)(=O)N3CCc4ccccc4C3)cc2)sc2cc(S(N)(=O)=O)ccc21	.	.	.	47.4	.
FC(F)(F)C1=Nc2cccc3cccc(c23)N1	.	38.4	.	72.2	.
COc1ccccc1/C=N\NC(=O)c1ccc(COc2ccc(C)c(C)c2)o1	.	.	.	.	+
CN(C)c1cccc(CNC(=O)c2ccc3sc([C@@H]4O[C@H](CO)[C@H](O)[C@H](O)[C@H]4O)nc3c2)c1	.	.	/	.	.
COc1cccc(CSc2nnc(C(F)(F)F)n2Cc2ccc(F)cc2)c1	.	.	64	.	.
CCOc1ccc(CCN2C(=S)N([C@@H](Cc3ccc(O)cc3)CN3CCC[C@@H]3CN3C(=S)NC[C@@H]3CC(C)C)C[C@@H]2CC(C)C)cc1	.	.	/	.	.
CCCCCc1c(CC)ncn1CCc1ccccc1OC	.	.	/	.	?
N/C(=N\OC(=O)CCCc1ccccc1)c1ccccc1	.	.	.	.	.
O=C(N/C=N/OCc1ccc(Cl)cc1Cl)NOCc1ncc(C(F)(F)F)cc1Cl	.	.	.	.	/
COc1ccc2c(Cl)c(C(=O)N/N=C3\CCCC(=O)C3)sc2c1	.	.	.	.	+
